# Results reported in PubChem BioAssay.
# Calls of active or inactive are those of the source. Unless noted, the rule behind the calls is not given here.
# Tests used:
# [1] = system: Wnt5a (protein binding on small-molecule microarray); experiment: Wnt5a binders on small-molecule microarray, primary screen, biophysical, 635/667 nm fluorescence (AID 1142); conditions: 635 nm fluorescence, higher = more signal;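 note: fluorescence read at 667 nm with signal to noise per printed feature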
# [2] = cell viability in Huh7 cells, primary screen, cytotoxicity control for HCV replication inhibitor project, CellTiter-Glo luminescence, basal, 48 h (AID 1143); conditions: Huh7 HCV replicon, higher = more signal, called active from +8 up or from −8 down;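 note: Huh7 hepatoma cells carrying a hepatitis C replication reporter with no stimulus; test concentration not given here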
# [3] = P. aeruginosa biofilm formation inhibitors, primary screen, PAO1 strain, BacTiter-Glo luminescence, LB-PBS (AID 1144); conditions: 12 h, higher = more signal
# [4] = CREB reporter modulators without forskolin, primary screen, cell-based, PC12, CRE-LacZ reporter, unstimulated (AID 1145); conditions: no forskolin, luminescence, 4.5 h, higher = more signal, called active from +8 up or from −8 down
# [5] = CREB reporter modulators under forskolin, primary screen, cell-based, PC12, CRE-LacZ reporter, forskolin-stimulated (AID 1146); conditions: luminescence, 4.5 h, higher = more signal, called active from +8 up or from −8 down;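 note: PC12 cells with 6xCRE LacZ reporter stimulated by forskolin 10 µM; beta-galactosidase reporter signal reflecting CREB driven transcription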
# [6] = molecular target: Streptavidin (Streptomyces avidinii) (UniProt P22629); experiment: streptavidin binders on small-molecule microarray, primary screen, artefact control for SMM compound annotation, biophysical, 635/667 nm fluorescence (AID 1147); conditions: streptavidin binding, higher = more signal;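 note: signal reflects streptavidin binding to arrayed compounds as a control protein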
# [7] = small-molecule binders of probe aInhba, primary screen, biochemical, small-molecule microarray, 635/667 nm fluorescence (AID 1148); conditions: higher = more signal;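 note: score merges 667nm spot fluorescence with signal-to-noise for antibody binding to printed compounds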
# Torsin-1A (Homo sapiens) [8] = molecular target: Torsin-1A (Homo sapiens) (UniProt O14656); experiment: torsin A binders from cell lysate, primary screen, small-molecule microarray, wild-type, 635/667 nm (AID 1149); conditions: COS7 hTOR1A-WT lysate, 635 nm fluorescence, higher = more signal
# Torsin-1A (Homo sapiens) [9] = molecular target: Torsin-1A (Homo sapiens) (UniProt O14656); experiment: small-molecule binders of mutant TOR1A in lysate, primary screen, cell lysate, small-molecule microarray, COS7 lysate, 635/667 nm fluorescence (AID 1150); conditions: COS7 hTOR1A mutant lysate, 635 nm fluorescence, higher = more signal;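 note: score pools 667 nm emission and signal to noise measuring lysate protein binding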
# [10] = system: Sonic hedgehog protein (Shh); experiment: small-molecule binders of Shh protein, primary screen, biochemical, small-molecule microarray, 635/667 nm fluorescence (AID 1151); conditions: small-molecule microarray binding, 635 nm fluorescence; higher = more signal;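 note: Shh protein binding to compounds spotted on small-molecule microarray slides; score combines spot fluorescence intensity with signal-to-noise across triplicate slides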
# [11] = E. coli DRC41 culture turbidity changes, primary screen, E. coli filamentation inducer project, strain DRC41, OD650, 48 h (AID 1152);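 note: E. coli MC1000 strain DRC41 lacking acrAB efflux pump and sulA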; conditions: E. coli DRC41 (acrAB sulA), higher = more signal, called active from +8 up or from −8 down
# [12] = small-molecule binders of probe aLefty1, primary screen, biochemical, small-molecule microarray, 635/667 nm fluorescence (AID 1153); conditions: higher = more signal;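 note: score merges spot fluorescence with signal-to-noise ratio from the scanned slide images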
# [13] = PSAC antagonists in infected red cells, primary screen, cell-based, P. falciparum Indochina, OD700, 1 h (AID 1154); conditions: P. falciparum Indochina infected RBC osmotic lysis, higher = more signal, called active from +8 up or from −8 down
# [14] = PSAC antagonists in infected red cells, primary screen, cell-based, P. falciparum Indochina, OD700, 2 h (AID 1155);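 note: lysis reports solute entry through the parasite surface anion channel PSAC; channel blockers reduce lysis of infected cells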; conditions: P. falciparum Indochina infected erythrocytes, osmotic lysis OD700; higher = more signal, called active from +8 up or from −8 down
# [15] = osmotic lysis modulators in infected erythrocytes, primary screen, PSAC antagonist project, cell-based, P. falciparum Indochina, OD700, 3 h (AID 1156); conditions: higher = more signal, called active from +8 up or from −8 down
# [16] = PSAC antagonists in infected red cells, primary screen, cell-based, P. falciparum Indochina, OD700, 18 h (AID 1157); conditions: P. falciparum Indochina infected erythrocytes, osmotic lysis OD700, 18 h; higher = more signal, called active from +8 up or from −8 down
# [17] = modulators of S6 phosphorylation in cells, primary screen, cell-based, A549, cytoblot, luminescence, serum-stimulated (AID 1158); conditions: A549 phospho-S6 cytoblot, 5 h, higher = more signal;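 note: serum-stimulated A549 lung adenocarcinoma cells; signal is phosphorylated S6 detected by cytoblot immunostaining with HRP secondary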
# [18] = molecular target: NADPH oxidase 2 (Homo sapiens) (UniProt P04839); experiment: NOX2-dependent H2O2 signal modulators, primary screen, NOX inhibitor project, cell-based, HEK293-NOX2, PMA-stimulated, Amplex Red fluorescence (AID 1159); conditions: 45 min, higher = more signal, called active from +8 up or from −8 down; note: test concentration not given here
# [19] = molecular target: NADPH oxidase 4 (Homo sapiens) (UniProt Q9NPH5); experiment: NOX4-dependent H2O2 signal modulators, primary screen, NOX inhibitor project, cell-based, HEK293-NOX4, tetracycline-induced, Amplex Red fluorescence (AID 1160); conditions: 45 min, higher = more signal, called active from +8 up or from −8 down
# [20] = molecular target: NADPH oxidase 5 (Homo sapiens) (UniProt Q96PH1); experiment: NOX5-dependent H2O2 signal modulators, primary screen, NOX inhibitor project, cell-based, HEK293-NOX5, Amplex Red fluorescence (AID 1161); conditions: HEK293-NOX5, ionomycin, 45 min, higher = more signal
# Sequence of NADPH oxidase 5 (Homo sapiens) (Q96PH1 whole entry, looked up): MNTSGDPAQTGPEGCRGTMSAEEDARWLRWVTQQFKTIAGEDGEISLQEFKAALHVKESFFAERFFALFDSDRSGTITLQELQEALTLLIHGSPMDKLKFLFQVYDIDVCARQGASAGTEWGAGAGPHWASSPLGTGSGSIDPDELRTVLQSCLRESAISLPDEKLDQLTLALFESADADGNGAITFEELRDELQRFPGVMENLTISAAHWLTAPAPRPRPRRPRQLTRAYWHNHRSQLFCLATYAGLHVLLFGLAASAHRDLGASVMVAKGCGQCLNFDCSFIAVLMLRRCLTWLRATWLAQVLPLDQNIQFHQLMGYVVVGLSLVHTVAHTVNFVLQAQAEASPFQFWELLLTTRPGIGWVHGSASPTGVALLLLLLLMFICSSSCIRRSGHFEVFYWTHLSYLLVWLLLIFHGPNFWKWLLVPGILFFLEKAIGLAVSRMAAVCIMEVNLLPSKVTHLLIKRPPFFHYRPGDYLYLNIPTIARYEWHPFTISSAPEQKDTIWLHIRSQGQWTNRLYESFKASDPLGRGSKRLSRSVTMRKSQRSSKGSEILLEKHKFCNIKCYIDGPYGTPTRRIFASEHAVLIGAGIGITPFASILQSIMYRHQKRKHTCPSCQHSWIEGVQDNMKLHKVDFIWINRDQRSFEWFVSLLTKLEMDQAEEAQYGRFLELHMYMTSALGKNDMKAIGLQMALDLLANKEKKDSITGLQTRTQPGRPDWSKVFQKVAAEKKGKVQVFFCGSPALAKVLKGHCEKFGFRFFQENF
# Sequence of Torsin-1A (Homo sapiens) (O14656 whole entry, looked up): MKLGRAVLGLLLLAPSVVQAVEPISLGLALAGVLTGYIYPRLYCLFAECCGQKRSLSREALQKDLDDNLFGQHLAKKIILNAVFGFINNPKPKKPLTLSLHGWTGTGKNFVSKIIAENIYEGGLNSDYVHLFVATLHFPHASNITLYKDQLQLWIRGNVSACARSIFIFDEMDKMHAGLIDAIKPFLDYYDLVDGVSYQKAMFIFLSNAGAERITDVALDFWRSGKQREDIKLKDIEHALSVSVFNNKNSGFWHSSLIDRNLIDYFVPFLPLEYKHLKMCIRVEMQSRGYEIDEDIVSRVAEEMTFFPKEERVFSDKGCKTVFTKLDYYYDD
# Sequence of Streptavidin (Streptomyces avidinii) (P22629 whole entry, looked up): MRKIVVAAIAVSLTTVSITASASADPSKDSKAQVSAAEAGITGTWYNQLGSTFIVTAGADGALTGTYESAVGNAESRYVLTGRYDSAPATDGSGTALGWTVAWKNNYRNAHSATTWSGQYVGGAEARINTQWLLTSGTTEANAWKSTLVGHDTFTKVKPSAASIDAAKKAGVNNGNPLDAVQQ
# Sequence of NADPH oxidase 4 (Homo sapiens) (Q9NPH5 whole entry, looked up): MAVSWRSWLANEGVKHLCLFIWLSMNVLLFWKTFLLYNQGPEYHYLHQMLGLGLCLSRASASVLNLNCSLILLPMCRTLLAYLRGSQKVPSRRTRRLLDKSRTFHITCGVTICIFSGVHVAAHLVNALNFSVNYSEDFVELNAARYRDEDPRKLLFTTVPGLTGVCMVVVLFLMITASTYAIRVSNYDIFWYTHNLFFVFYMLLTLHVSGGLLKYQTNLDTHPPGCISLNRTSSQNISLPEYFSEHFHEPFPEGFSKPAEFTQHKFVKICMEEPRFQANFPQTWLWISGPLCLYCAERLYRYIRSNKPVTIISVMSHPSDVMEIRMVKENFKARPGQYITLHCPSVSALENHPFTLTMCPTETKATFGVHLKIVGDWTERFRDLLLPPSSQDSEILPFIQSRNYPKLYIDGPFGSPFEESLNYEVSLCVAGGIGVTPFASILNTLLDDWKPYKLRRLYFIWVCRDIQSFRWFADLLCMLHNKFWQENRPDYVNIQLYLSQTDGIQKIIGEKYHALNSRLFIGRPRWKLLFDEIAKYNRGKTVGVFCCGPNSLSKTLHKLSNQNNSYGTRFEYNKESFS
# Sequence of NADPH oxidase 2 (Homo sapiens) (P04839 whole entry, looked up): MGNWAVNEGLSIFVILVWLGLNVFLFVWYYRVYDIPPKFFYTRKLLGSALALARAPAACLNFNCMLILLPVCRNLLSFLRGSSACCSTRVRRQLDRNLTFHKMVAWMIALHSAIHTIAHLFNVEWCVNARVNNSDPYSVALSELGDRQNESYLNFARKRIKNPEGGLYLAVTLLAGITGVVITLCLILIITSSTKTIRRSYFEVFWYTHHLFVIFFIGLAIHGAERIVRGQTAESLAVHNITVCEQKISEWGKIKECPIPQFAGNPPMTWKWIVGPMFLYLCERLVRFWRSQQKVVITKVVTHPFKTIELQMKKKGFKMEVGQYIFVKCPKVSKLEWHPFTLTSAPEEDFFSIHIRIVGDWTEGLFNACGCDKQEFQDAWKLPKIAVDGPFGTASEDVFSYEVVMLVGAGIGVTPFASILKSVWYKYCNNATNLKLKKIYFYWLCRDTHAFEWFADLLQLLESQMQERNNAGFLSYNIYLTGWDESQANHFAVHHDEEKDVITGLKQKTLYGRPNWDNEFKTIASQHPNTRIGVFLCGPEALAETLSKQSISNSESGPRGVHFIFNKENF
SMILES,composite z-score [1],z-score [2],z-score [3],z-score [4],z-score [5],composite z-score [6],composite z-score [7],composite z-score (Torsin-1A (Homo sapiens) [8]),composite z-score (Torsin-1A (Homo sapiens) [9]),composite z-score [10],z-score [11],composite z-score [12],z-score [13],z-score [14],z-score [15],z-score [16],z-score [17],z-score [18],z-score [19],z-score [20]
Nc1cc(Br)ccc1C(=O)O,0.0415,0.389 (inactive),0.0538 (inactive),0.209 (inactive),-0.929 (inactive),0.689,-0.0719,0.136,0.474,0.0009,0.813 (inactive),0.139,-0.319 (inactive),0.371 (inactive),-0.611 (inactive),0.0089 (inactive),0.265,0.0525 (inactive),-0.204 (inactive),0.142
[N-]=[N+]=NCc1ccccc1[C@H]1OC(c2ccc(OCCCO)cc2)=N[C@@]1(CCS(=O)(=O)c1ccccc1)C(=O)NCc1ccccc1,0.486,-1.14 (inactive),0.318 (inactive),0.549 (inactive),-0.0054 (inactive),1.25,0.282,0.61,0.563,-0.081,1.14 (inactive),-0.271,25 (active),8.39 (active),1.49 (inactive),1.38 (inactive),0.127,2.27 (inactive),0.837 (inactive),-0.887
O=c1cccc(-c2ccc(F)cc2)o1,0.0405,0.0779 (inactive),-0.291 (inactive),-0.433 (inactive),1.01 (inactive),0.386,0.179,0.309,0.0586,0.559,-0.527 (inactive),0.0367,1.74 (inactive),0.624 (inactive),-0.099 (inactive),0.832 (inactive),-0.387,0.227 (inactive),-1.19 (inactive),-0.184
COc1ccc(C#Cc2ccc3c(c2)[C@]2(C(=O)N3)[C@H](C(=O)Nc3nc4ccccc4s3)[C@H]3C(=O)O[C@H](c4ccccc4)[C@H](c4ccccc4)N3[C@@H]2c2ccccc2OCCO)cc1,0.189,-4.68 (inactive),-0.939 (inactive),-0.788 (inactive),-0.369 (inactive),0.689,0.0569,0.076,0.0705,0.912,2.86 (inactive),-0.118,2.32 (inactive),2.07 (inactive),-0.279 (inactive),-0.442 (inactive),0.81,1.91 (inactive),-0.0532 (inactive),0.268
CC(=O)NCCCC[C@@H]1NC(=O)[C@@H]2C[C@H](C(=O)NCCCCCCN)[C@H](c3cccc(OCCO)c3)N2C1=O,-0.147,-0.0107 (inactive),0.615 (inactive),-0.13 (inactive),-0.556 (inactive),0.932,-0.128,0.475,0.464,-0.601,-0.813 (inactive),0.0455,9.65 (active),0.503 (inactive),0.819 (inactive),0.351 (inactive),-0.42,0.892 (inactive),0.353 (inactive),-0.568
COCCOC(=O)N1C(=O)[C@@]2(c3cc(C#CC4(O)CCCCCC4)ccc31)[C@H](C(=O)N1CCN(c3ncccn3)CC1)[C@H]1C(=O)O[C@H](c3ccccc3)[C@H](c3ccccc3)N1[C@@H]2c1ccccc1OCCO,0.329,-2.56 (inactive),0.884 (inactive),0.204 (inactive),1.22 (inactive),0.0715,0.258,0.835,0.577,1.52,-0.53 (inactive),0.487,1.57 (inactive),0.276 (inactive),0.547 (inactive),0.384 (inactive),-0.21,1.82 (inactive),-0.726 (inactive),1.31
CC(C)C(CO)N1C(=O)[C@@H]2[C@H]3C(=O)OCC=C[C@H]3OC23C=CCN(C(C)(C)C)C(=O)[C@@H]13 (stereo not given in full),-0.682,-0.342 (inactive),0.947 (inactive),1.01 (inactive),0.412 (inactive),-0.633,-0.0762,-1.59,-0.934,0.54,-0.875 (inactive),-0.155,0.897 (inactive),0.226 (inactive),0.697 (inactive),0.0863 (inactive),-0.154,0.997 (inactive),0.16 (inactive),1.92
O=C1C2C=CC(C(O)c3cccc(O)c3)N(Nc3ccccc3)C2C(=O)N1c1ccccc1 (stereo not given),-0.105,-2.93 (inactive),-1.06 (inactive),-0.14 (inactive),1.37 (inactive),0.318,-0.0645,-0.338,-0.283,-0.461,-1.09 (inactive),0.315,6.48 (inactive),0.214 (inactive),0.185 (inactive),0.115 (inactive),0.109,-3.44 (inactive),-6.62 (inactive),-6.85
Cc1ccc(S[C@]2(C(=O)NC(C)C)CC(=O)N(Cc3ccccc3Cl)[C@@H]2c2ccc(CO)cc2)cc1,-0.323,-2.67 (inactive),-0.141 (inactive),-0.295 (inactive),0.506 (inactive),-1.03,-0.149,-2.93,-1.86,-0.761,-1.03 (inactive),0.0509,3.11 (inactive),0.0285 (inactive),1.5 (inactive),0.253 (inactive),-0.026,-0.984 (inactive),-1.19 (inactive),-0.486
O=C(CS)NCCCCCCNC(=O)[C@@H]1C[C@@H]2C(=O)NCC(=O)N2[C@@H]1c1ccc(O)cc1,-0.101,-0.534 (inactive),-1.26 (inactive),-0.537 (inactive),-1.57 (inactive),-0.635,-0.293,0.397,-0.814,0.236,1.58 (inactive),0.0341,2.54 (inactive),-0.164 (inactive),1.62 (inactive),-1.41 (inactive),2.85,0.266 (inactive),0.147 (inactive),1.51
CC(C)C(=C=CC[C@H](O)c1cccc(OCCO)c1)CCO,0.299,-1.25 (inactive),-0.461 (inactive),6.6 (inactive),-0.253 (inactive),-0.669,-0.224,-0.513,0.15,0.688,1.09 (inactive),-0.116,1.77 (inactive),-1.04 (inactive),-1.42 (inactive),-1.95 (inactive),0.28,-0.24 (inactive),0.17 (inactive),-1.29
COc1cc2c(cc1OC)CN(C(=O)[C@@H]1[C@H]3C(=O)O[C@H](c4ccccc4)[C@H](c4ccccc4)N3[C@H](c3ccc(O)cc3)[C@@]13C(=O)Nc1ccc(C#CCCO)cc13)CC2,0.527,0.082 (inactive),-0.403 (inactive),-0.878 (inactive),-0.231 (inactive),0.819,-0.0493,-0.0185,0.45,0.655,-0.0186 (inactive),-0.149,0.125 (inactive),0.448 (inactive),1.16 (inactive),0.165 (inactive),-0.42,0.777 (inactive),0.152 (inactive),0.532
